Where a name gives a salt, the structure may show the parent alone. ± gives the standard deviation of the averaged measurements.
What follows are molecules tested on Saccharomyces cerevisiae BY4741 SeMeCo community (assay: mean cell size (pixel area) (pixels); higher = larger cells). Details: 10 µM; 24 h; SM minimal medium.
In short: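 Mean cell pixel area per well was measured in a four-plasmid fluorescent community of Saccharomyces cerevisiae BY4741, where every plasmid complements one auxotrophy and carries a fluorescent marker. Cells from an overnight preculture at OD600 = 1.0 were diluted to OD600 = 0.3 and dispensed at 70 µl into 384-well plates acoustically predosed with drug to a final 10 µM in SM medium. Incubation lasted 24 h, followed by paraformaldehyde fixation, automated confocal imaging and analysis in Harmony. Reported figures are averaged over 3 replicates. Same SeMeCo high-content imaging drug screen: Selleck FDA-approved drugs at 10 µM, 24 h in SM medium, 384-well plates, 3 replicates.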
For `COc1cc(O)c(C(=O)Nc2nc(C(=O)NCCN(C(C)C)C(C)C)cs2)cc1OC` [Acotiamide hydrochloride], the mean cell size was 12.4 ± 0.15.
With `Cc1onc(-c2c(F)cccc2Cl)c1C(=O)N[C@@H]1C(=O)N2[C@@H]1SC(C)(C)[C@@H]2C(=O)O` [Flucloxacillin sodium] the mean cell size was 12.55 ± 0.1.
Molecule `Cc1ncc([N+](=O)[O-])n1CC(O)CCl` (stereo not given) [Ornidazole] has a mean cell size of 12.5 ± 0.26.
`OC(CCCN1CCCCC1)(c1ccccc1)c1ccccc1` [Diphenidol HCl] gave a mean cell size of 12.4 ± 0.41.
Work on `Cc1ccccc1OCC(O)CO` (stereo not given) [Mephenesin] yielded a mean cell size of 12.23 ± 0.086.
With `CC(C)c1c(C(=O)Nc2ccccc2)c(-c2ccccc2)c(-c2ccc(F)cc2)n1CC[C@@H](O)C[C@@H](O)CC(=O)O` [Atorvastatin Calcium] the mean cell size was 12 ± 0.14.
`C[C@@H](O)[C@H]1C(=O)N2C(C(=O)[O-])=C(SC3Cn4cnc[n+]4C3)[C@H](C)[C@H]12` (stereo not given in full) [Biapenem] showed a mean cell size of 12.11 ± 0.1.
`CO/N=C(\C(=O)N[C@@H]1C(=O)N2C(C(=O)OC(C)OC(C)=O)=C(COC(N)=O)CS[C@H]12)c1ccco1` (stereo not given in full) [Cefuroxime axetil] was tested, and the mean cell size was 12.59 ± 0.065.
In the case of `Cc1cc(=O)n(-c2ccccc2)n1C` [Antipyrine], the mean cell size is reported as 12.6 ± 0.13.
Molecule `Oc1c(Cl)cc(Cl)c2cccnc12` [Chloroxine] has a mean cell size of 13.6 ± 0.85.
Work on `CC1(C)CC[C@]2(C(=O)O)CC[C@]3(C)C(=CC[C@@H]4[C@@]5(C)CC[C@H](O)C(C)(C)[C@@H]5CC[C@]43C)[C@@H]2C1` [Oleanolic Acid] yielded a mean cell size of 12.4 ± 0.22.
`CCOC(=O)C1=C(C)NC(C)=C(C(=O)OC)C1c1cccc(Cl)c1Cl` (stereo not given) [Felodipine] showed a mean cell size of 12.57 ± 0.072.
With `O=C1CCc2cc(OCCCCc3nnnn3C3CCCCC3)ccc2N1` [Cilostazol] the mean cell size was 12.32 ± 0.082.
Molecule `Cc1nnc(SCC2=C(C(=O)O)N3C(=O)[C@@H](NC(=O)Cn4cc(Cl)c(=O)c(Cl)c4)[C@H]3SC2)s1` [Cefazedone] has a mean cell size of 12.5 ± 0.39.
With `CS(=O)(=O)c1ccc([C@@H](O)[C@@H](CO)NC(=O)C(Cl)Cl)cc1` [Thiamphenicol] the mean cell size was 12.41 ± 0.061.
For `O=C(O)CCNC(=O)c1ccccc1` [Betamipron], the mean cell size was 12.6 ± 0.21.
`O=c1cc(-c2ccc(O)c(O)c2)oc2cc(O)cc(O)c12` [Luteolin] showed a mean cell size of 12.5 ± 0.16.
Molecule `CN1C[C@@H]2C[C@H]1CN2c1cc2c(cc1F)c(=O)c(C(=O)O)cn2C1CC1` [Danofloxacin Mesylate] has a mean cell size of 12.1 ± 0.25.
`CC(=O)Oc1ccccc1C(=O)O` [Aspirin] gave a mean cell size of 12.5 ± 0.23.
Work on `Cc1noc(NS(=O)(=O)c2ccc(N)cc2)c1C` [Sulfisoxazole] yielded a mean cell size of 12.4 ± 0.16.
For `O=C(NCCO[N+](=O)[O-])c1cccnc1` [Nicorandil], the mean cell size was 12.4 ± 0.13.
`O=C1C(CC[S+]([O-])c2ccccc2)C(=O)N(c2ccccc2)N1c1ccccc1` (racemic) [(+/-)-Sulfinpyrazone] gave a mean cell size of 12.5 ± 0.2.
Molecule `CCCCCCCCCC(=O)N[C@@H](Cc1c[nH]c2ccccc12)C(=O)N[C@H](CC(N)=O)C(=O)N[C@@H](CC(=O)O)C(=O)N[C@@H]1C(=O)NCC(=O)N[C@@H](CCCN)C(=O)N[C@@H](CC(=O)O)C(=O)N[C@H](C)C(=O)N[C@@H](CC(=O)O)C(=O)NCC(=O)N[C@H](CO)C(=O)N[C@@H]([C@H](C)CC(=O)O)C(=O)N[C@@H](CC(=O)c2ccccc2N)C(=O)O[C@@H]1C` [Daptomycin] has a mean cell size of 12.2 ± 0.16.
`CCn1cc(C(=O)O)c(=O)c2cc(F)c(N3CCN(C)CC3)cc21` [Pefloxacin Mesylate] showed a mean cell size of 12.48 ± 0.059.
In the case of `OCc1ccc(Cl)cc1Cl` [2,4-dichlorobenzyl alcohol], the mean cell size is reported as 12.32 ± 0.052.
`CN(C)CCC=C1c2ccccc2CCc2ccccc21` [Amitriptyline HCl] gave a mean cell size of 12.3 ± 0.27.
In the case of `COc1ccccc1OCC(O)CN1CCN(CC(=O)Nc2c(C)cccc2C)CC1` (stereo not given) [Ranolazine], the mean cell size is reported as 12.5 ± 0.23.
In the case of `COc1cc(C(C)=O)ccc1OCCCN1CCC(c2noc3cc(F)ccc23)CC1` [Iloperidone], the mean cell size is reported as 12.4 ± 0.16.
`Cc1ccc(Sc2ccccc2N2CCNCC2)c(C)c1` was tested, and the mean cell size was 12.22 ± 0.086.
In the case of `Nc1ccc(S(=O)(=O)Nc2ccccn2)cc1` [Sulfapyridine], the mean cell size is reported as 12.2 ± 0.13.
`CN1CC(=O)N2[C@H](c3ccc4c(c3)OCO4)c3[nH]c4ccccc4c3C[C@@H]2C1=O` [Tadalafil] was tested, and the mean cell size was 12.3 ± 0.19.
In the case of `CCOC(=O)C1=C[C@@H](OC(CC)CC)[C@H](NC(C)=O)[C@@H](N)C1` [Oseltamivir Phosphate], the mean cell size is reported as 12.42 ± 0.039.
For `O=C(c1ccc(OCCN2CCCCC2)cc1)c1c(-c2ccc(O)cc2)sc2cc(O)ccc12` [Raloxifene HCl], the mean cell size was 12.2 ± 0.27.
In the case of `N#CC(c1ccc(Cl)cc1)c1c(Cl)cc(-n2ncc(=O)[nH]c2=O)cc1Cl` (stereo not given) [Diclazuril], the mean cell size is reported as 12.52 ± 0.088.
Molecule `O=C1NCC2(CCN(CCc3ccccc3)CC2)O1` [Fenspiride HCl] has a mean cell size of 12.6 ± 0.16.
Work on `CCCN[C@H]1CCc2nc(N)sc2C1` [Pramipexole dihydrochloride] yielded a mean cell size of 12.3 ± 0.17.
Molecule `O=C(O)c1ccccc1O` [Salicylic acid] has a mean cell size of 12.4 ± 0.14.
Molecule `CCCOc1ccc(C(=O)OCCN(CC)CC)cc1N` [Proparacaine HCl] has a mean cell size of 12.56 ± 0.068.
`CCOc1ccc2ccccc2c1C(=O)N[C@@H]1C(=O)N2[C@@H]1SC(C)(C)[C@@H]2C(=O)O` [Nafcillin Sodium] was tested, and the mean cell size was 12.2 ± 0.23.
Molecule `CC(C)(O/N=C(\C(=O)N[C@@H]1C(=O)N2C(C(=O)[O-])=C(C[n+]3ccccc3)CS[C@H]12)c1csc(N)n1)C(=O)O` [Ceftazidime] has a mean cell size of 12 ± 0.14.

Source: the supplement of paper PMC8975748
